Common to all, as to assay: qHTS profiling for inhibitors of Plasmodium falciparum proliferation (AID 504749); further: nearly all actives have a fitted effect of over 60% in size
Holding throughout (conditions): P. falciparum in erythrocytes, SYBR Green DNA, 72 h; series mostly up to 28.7 µM
For orientation: qHTS replaces the single test concentration by a dilution series.

One test relates to CP191. The essentials:
(§1)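 Readout was DNA-dye fluorescence from lysed cultures, ex 485/em 535 nm. Parasitized red cells had grown 72 h with compound; data scaled between 0.29 uM artemisinin and DMSO wells and corrected using vehicle-only plates.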

The next test concerns CP192. The essentials:
as §1

A further test has as its system CP247. The essentials: as §1
In another test the test system is CP250. The essentials: as §1
The subject of a further test is CP262. The essentials: as §1
Another test relates to CP201. The essentials:
as §1

The next test has as its system CP252. The essentials:
as §1

Another test deals with C2A. The essentials:
as §1

The test system of the next test is CP185. The essentials:
as §1

The test system of another test is CP211. The essentials: as §1
For another test, the system named is CP215. The essentials:
as §1

Another test deals with CP217. The essentials:
as §1

Another test deals with CP238. The essentials: as §1
The next test deals with CP256. The essentials: as §1
The test system of the next test is CP265. The essentials: as §1
In another test the test system is CP194. The essentials: as §1
The test system of the next test is ATS95. The essentials:
as §1

Another test deals with CP237. The essentials:
as §1

The subject of the next test is CP260. The essentials: as §1
The test system of another test is CP203. The essentials: as §1

Data on 21 molecules can be found in PubChem BioAssay (NCATS).

Inconclusive results are not listed. The source made the active and inactive calls. The call rests on the fitted dose curve; in most records, active means well fitted inhibition curve with a large enough effect; inconclusive means small, poorly fitted or top-dose-only effect; inactive means flat fitted curve, though single readings scatter.
Potency means the concentration at half of the fitted maximal effect.

For `CS(=O)(=O)c1ccc([C@@H](O)[C@@H](COC(=O)CN)NC(=O)C(Cl)Cl)cc1`, the Potency result in the test on CP191, in the test with CP192, in the test on CP247, with CP250 and in the test on CP262 was “inactive” each time.
Regarding `CNC(=O)[C@H](Cc1c[nH]c2ccccc12)NC(=O)[C@@H](CC(=O)NO)CC(C)C`, the Potency result with CP201 and with CP252 was “inactive” throughout.
Turning to `O=C(CCCN1CCC(C(=O)c2ccc(F)cc2)CC1)c1ccc(F)cc1`, the Potency entry in the test with C2A, with CP185, with CP192, in the test with CP201, in the test with CP211 and in the test on CP215 was “inactive” each time. Moreover, the Potency result in the test with CP217, in the test with CP238, in the test with CP250, in the test on CP252, in the test with CP256 and in the test on CP262 was “inactive” throughout. Also, in the test on CP265, the Potency result is “inactive”. Also, the Potency in the test with CP191 was 2 µM (active).
On to `CN1CCCC(CN2c3ccccc3Sc3ccccc32)C1` (centres undefined), for which the Potency entry in the test with CP192, with CP201, with CP262 and with CP265 was “inactive” throughout. Besides, the Potency in the test with CP217 was 10 µM (active).
As to `C/C(=C\C(=O)OCCCCCCCCC(=O)O)C[C@@H]1OC[C@H](C[C@@H]2O[C@H]2[C@@H](C)[C@H](C)O)[C@@H](O)[C@H]1O`, the Potency in the test with CP194 is 0.135 µM (active); in the test on CP256, 0.316 µM (active).
As for `CCCCCCCCCCCCCCCCOCCOCCOCCOCCOCCOCCOCCOCCOCCOCCOCCOCCOCCOCCOCCOCCOCCOCCOCCOCCO`, the figures for the Potency in the test with ATS95, in the test on CP237 and with CP260 were 11.2 µM (active), 7.08 µM (active) and 11.2 µM (active), respectively. In the test with CP262, the Potency entry is “inactive”.
As for `COc1ccc(/C=C/C(=O)O)cc1`, the Potency result in the test with C2A, with CP185, in the test with CP191, in the test on CP192, in the test with CP194 and in the test with CP201 was “inactive” throughout. Moreover, the Potency entry in the test on CP203, in the test on CP211, with CP215, in the test with CP217, in the test on CP237 and in the test on CP238 was “inactive” in each case. For the same molecule, the Potency result in the test with CP247, with CP250, in the test with CP252, in the test on CP256, in the test on CP260 and in the test on CP262 was “inactive” in each case. Moreover, in the test on CP265, the Potency result is “inactive”.
Consider `CN(C)C(=O)CCSC(SCCC(=O)O)c1cccc(/C=C/c2ccc3ccc(Cl)cc3n2)c1` (centres undefined), for which the Potency entry with CP192, in the test on CP201, with CP203, in the test on CP211, with CP215 and with CP250 was “inactive” throughout. Moreover, the Potency entry in the test with CP256, with CP262 and in the test with CP265 was “inactive” each time.
For the molecule `O=C(c1cc2ccccc2o1)N1CCN(Cc2ccccc2)CC1`, the Potency result with C2A, in the test on CP192 and in the test on CP238 was “inactive” in each case. Further, the Potency in the test with CP256 was 10 µM (active); in the test on CP265, 8.91 µM (active).
In the case of `CC(CN(C)C)CN1c2ccccc2Sc2ccc(C(F)(F)F)cc21` (centres undefined), the Potency in the test on CP191 is 8.91 µM (active). Also, in the test with CP192, the Potency entry is “inactive”.
In the case of `Cn1c(=O)c2c(ncn2CCOC(=O)C(C)(C)Oc2ccc(Cl)cc2)n(C)c1=O`, the Potency result with CP192, in the test with CP194, with CP201, in the test on CP203, with CP211 and in the test on CP215 was “inactive” in each case. Moreover, the Potency entry in the test with CP237, in the test with CP250, in the test on CP260 and in the test on CP262 was “inactive” in each case.
Turning to `CSc1nc2cc(Oc3cccc(Cl)c3Cl)c(Cl)cc2[nH]1`, the Potency is 8.91 µM (active) in the test on ATS95; 11.2 µM (active) in the test on CP185; 3.98 µM (active) with CP191; 13.5 µM (active) in the test with CP194; 10.7 µM (active) with CP201; 10.7 µM (active) with CP211. Further, the Potency in the test with CP215 was 9.53 µM (active); with CP217, 3.98 µM (active); in the test with CP237, 11.2 µM (active); with CP238, 8.91 µM (active); with CP247, 3.16 µM (active); with CP250 it was 2.24 µM (active). The Potency in the test with CP252 is 3.16 µM (active); with CP256 it was 1.78 µM (active); in the test on CP260 it was 7.94 µM (active); in the test on CP265 it was 2 µM (active). In the test with CP262, the Potency entry is “inactive”.
In the case of `CCC(=O)c1ccc2c(c1)N(CCCN1CCN(CCO)CC1)c1ccccc1S2`, the Potency with CP191 is 5.62 µM (active); with CP201, 15.1 µM (active); in the test with CP203, 15.1 µM (active); in the test on CP211, 13.5 µM (active); with CP217, 8.91 µM (active); in the test with CP237, 7.94 µM (active). Besides, the Potency in the test with CP250 is 8.91 µM (active); in the test with CP252 it was 11.2 µM (active); in the test on CP256, 7.08 µM (active); in the test on CP260 it was 10 µM (active); in the test with CP262 it was 6.75 µM (active); in the test with CP265 it was 8.91 µM (active).
On to `CCCC(CCC)C(=O)OC1C[C@H]2CC[C@@H](C1)[N+]2(C)C` (some centres undefined), for which the figures for the Potency in the test on CP256 and in the test on CP265 were 12.6 µM (active) and 8.91 µM (active), respectively.
Regarding `CC/C=C\C/C=C\C/C=C\CCCCCCCC(=O)O`, the Potency entry in the test with C2A, in the test with CP185, in the test on CP192, with CP194, in the test with CP201 and in the test with CP203 was “inactive” in each case. The Potency entry in the test with CP211, in the test on CP215, in the test with CP217, in the test on CP237, in the test on CP238 and with CP247 was “inactive” throughout. Besides, the Potency result in the test on CP250, in the test with CP252, with CP256, in the test with CP260, in the test on CP262 and with CP265 was “inactive” throughout.
As for `C=CC[N+]1([C@H]2C[C@H]3[C@@H]4CC[C@H]5C[C@H](O)[C@@H](N6CCOCC6)C[C@]5(C)[C@H]4CC[C@]3(C)[C@H]2OC(C)=O)CCCC1`, the Potency with CP256 is 11.2 µM (active).
On to `NC(N)=NCC1COc2ccccc2O1` (centres undefined), for which the Potency entry in the test with ATS95, in the test on CP185, with CP192, in the test on CP201, in the test with CP203 and in the test on CP217 was “inactive” in each case. The Potency entry in the test with CP237, in the test on CP238, with CP250, in the test on CP252 and in the test on CP265 was “inactive” each time.
Consider `CCN(CC)CCOC(=O)c1cccnc1`, for which the Potency entry in the test with C2A, in the test on CP185, in the test on CP192, with CP194, in the test with CP203 and in the test with CP211 was “inactive” throughout. The Potency result in the test on CP215, in the test on CP217, in the test with CP252, in the test on CP256, with CP260 and in the test with CP262 was “inactive” throughout. Further, in the test on CP265, the Potency entry is “inactive”.
For `CC(C)OC(=O)Nc1ccc2nc(-c3cscn3)[nH]c2c1`, the Potency entry in the test with ATS95, with CP185, in the test with CP191, in the test on CP192, in the test on CP194 and in the test on CP201 was “inactive” throughout. In addition, the Potency entry in the test with CP203, in the test with CP211, in the test with CP215, in the test on CP217, with CP237 and in the test with CP238 was “inactive” throughout. The Potency result in the test with CP250, in the test with CP252, in the test on CP256, with CP260, with CP262 and with CP265 was “inactive” each time.
As to `c1ccc2c(c1)Sc1ccccc1N2CCN1CCCC1`, the Potency is 8.91 µM (active) in the test on ATS95; 10 µM (active) in the test on CP185; 13.5 µM (active) in the test on CP194; 13.5 µM (active) with CP201; 13.5 µM (active) in the test on CP211; 12 µM (active) with CP215. Also, the Potency is 7.08 µM (active) with CP217; 5.01 µM (active) in the test on CP237; 11.2 µM (active) with CP238; 7.08 µM (active) with CP247; 11.2 µM (active) in the test on CP250; 11.2 µM (active) in the test with CP252. Besides, the Potency with CP256 is 10 µM (active); in the test with CP260, 7.94 µM (active); with CP265, 11.2 µM (active). Besides, in the test with CP262, the Potency entry is “inactive”.
On to `Cc1ccc(S(=O)(=O)O)cc1C`, for which the Potency entry in the test on C2A, in the test with CP185, in the test with CP191, in the test with CP192, in the test on CP194 and with CP201 was “inactive” in each case. The Potency entry in the test with CP203, in the test on CP211, in the test with CP215, in the test with CP217, in the test on CP237 and in the test with CP238 was “inactive” each time. In addition, the Potency entry in the test on CP247, in the test on CP250, with CP252, with CP256, in the test with CP260 and with CP262 was “inactive” throughout. The Potency entry in the test with CP265 is “inactive”.
